From PubChem BioAssay (NCI)
About 83,000 compounds went through this panel and 20% of them were active in at least one assay; those are over-represented in the sample as a whole.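 Testing used 96-well plates and a 48-hour single-concentration exposure. Example: -40 means 40% of the starting cells died.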 Values without a mark were called inactive. Activity calls are given as the source filed them. Rule for the calls: active = growth percent below 10; inactive = the rest.

Columns and labels:
Assay in all cases: NCI-60 one-dose screen, 48 h (100 = growth as untreated, 0 = no growth, -100 = all killed)
Settings in all cases: 10 µM unless noted
HCT-15 colon = tested on: HCT-15 colon
HT29 colon = tested on: HT29 colon
SNB-75 CNS = tested on: SNB-75 CNS
SNB-19 CNS = tested on: SNB-19 CNS
U251 CNS = tested on: U251 CNS
PC-3 prostate = tested on: PC-3 prostate
SK-MEL-5 melanoma = tested on: SK-MEL-5 melanoma
UACC-62 melanoma = tested on: UACC-62 melanoma
LOX IMVI melanoma = tested on: LOX IMVI melanoma
SK-MEL-28 melanoma = tested on: SK-MEL-28 melanoma

SMILES | growth (HCT-15 colon) | growth (HT29 colon) | growth (SNB-75 CNS) | growth (SNB-19 CNS) | growth (U251 CNS) | growth (PC-3 prostate) | growth (SK-MEL-5 melanoma) | growth (UACC-62 melanoma) | growth (LOX IMVI melanoma) | growth (SK-MEL-28 melanoma)
CC(=O)ON1CCCC(P(=O)(OCOC(=O)C(C)(C)C)OCOC(=O)C(C)(C)C)C1=O (configuration not stated) | 3.57% (active) | -4.49% (active) | 25.4% | -7.66% (active) | -8.95% (active) | 17.7% | -55.7% (active) | -64.7% (active) | 9.18% (active) | –
COC(=O)c1cc2c3c(cc(O)c2[nH]1)N(C(=O)C1Cc2cc(OC)c(OC)c(OC)c2N1)CC3CCl (configuration not stated) | 1.13% (active) | -7.58% (active) | -32.9% (active) | -52% (active) | -54.9% (active) | -17.1% (active) | -94.6% (active) | -61% (active) | -94.2% (active) | –
O=C1CCC23OC(C(O)c4ccccc4N12)C1C(Br)=NOC13 (configuration not stated) | 97.4% | 106% | 80.8% | 108% | 107% | 99.2% | 111% | 109% | 99.7% | 106%
C#CCN(CCCOc1ccc(Cl)cc1Cl)CCCSC(=O)CCCCCN1/C(=C\C=C2/CCCC(/C=C/C3=[N+](CCCCCC(=O)[O-])c4ccccc4C3(C)C)=C2Cl)C(C)(C)c2ccccc21 | 87.2% | -26.7% (active) | 42.4% | 14.7% | -63.8% (active) | 20.9% | -25.7% (active) | -25.8% (active) | -29.8% (active) | –
COc1ccc2c(c1)C1(C(=O)N2)C(C#N)=C(c2ccccc2)Nc2c1c(-c1ccccc1)nn2-c1ccccc1 (configuration not stated) | 85% | 43% | 33.8% | 59.7% | 9.08% (active) | 7.28% (active) | 58.6% | 85.1% | 52.7% | –
CCCCc1n(Cc2ccc3ccccc3c2)c2ccccc2[n+]1Cc1ccc2ccccc2c1 | -89.2% (active) | -74.8% (active) | -9.62% (active) | -92.5% (active) | -87.2% (active) | -76.8% (active) | -100% (active) | -92.3% (active) | -93.5% (active) | –
N#CCNc1ccc(C(=O)O)cc1 | 105% | 101% | 103% | 102% | 95% | 94.3% | 101% | 107% | 98.5% | –
C=C1C(=O)O[C@H]2[C@H]1CC/C(COC(=O)CCCCCCC(=O)OC/C1=C/CC[C@@]3(C)O[C@H]3[C@H]3OC(=O)C(=C)[C@@H]3CC1)=C\CC[C@@]1(C)O[C@@H]21 | 0.887% (active) | 3.75% (active) | 63.1% | 65.9% | 44.1% | 36.1% | 36.5% | 42.3% | -10.8% (active) | –
CCCNc1nc(C)[nH]c(=O)c1S | 96.5% | 108% | 91.2% | 93.1% | 95% | 87.4% | 110% | 113% | 91% | –
COc1cc(C2=NN(c3ccccc3)C(c3cccc(Nc4ccnc5cc(C(F)(F)F)ccc45)c3)C2)cc(OC)c1OC (configuration not stated) | 78.1% | 71% | 106% | 92.8% | 95.5% | 72.4% | 89.8% | 83.5% | 81.9% | 100%
O=c1[nH]c2ccccc2cc1-c1nc2ccc(Cl)cc2[nH]1 | 23.5% | 53.1% | 45.1% | 75.5% | 49.5% | 26% | 42.5% | 43% | 42.4% | 72.4%
O=C(CCCC(=O)Nc1ccc(-n2nnc3cc(Cl)c(Cl)cc32)cc1)Nc1ccc(-n2nnc3cc(Cl)c(Cl)cc32)cc1 | 74.1% | 43.8% | 30.4% | 29.8% | 28.7% | 19.4% | 42.2% | 30.8% | 50.9% | 57.9%
COC(=O)/C=C1\SC(=Nc2cccc(OC)c2)N(CCc2c[nH]c3ccccc23)C1=O | 39.9% | 12.2% | 85% | 72.9% | 53.9% | 40.1% | 77.2% | 44.1% | 49.3% | 89.6%
Nc1c(C(=O)Nc2ccccn2)sc2nc3c(cc12)CCCCC3 | 24% | 7.16% (active) | 12.3% | 33.4% | 23.2% | 31.4% | 22.2% | 40.8% | 48.6% | 73.7%
COc1ccc(-c2cn(-c3ccc(Cl)cc3)c(=S)[nH]2)cc1OC | 63.4% | 44.2% | 111% | 90.6% | 75% | 72.4% | 41.7% | 72.5% | 0.188% (active) | 92.4%
C[C@]12CC[C@@H]3c4ccc(O)cc4CC[C@H]3[C@@H]1C[C@H](O)C2 | 44.4% | 94.1% | 84.2% | 66.2% | 63.3% | 80% | 64.9% | 43.6% | 63.4% | 84.3%
COC(=O)/C=C/c1cc(OC(C)=O)c2c(c1)C(C(=O)OC)C(c1ccc(OC(C)=O)c(OC(C)=O)c1)O2 (configuration not stated) | 7.82% (active) | 11% | 46.3% | 23.1% | 7.2% (active) | 12% | -19% (active) | 32.6% | 14.1% | 50.5%
N#CC1(C#N)C2=C(CCCC2)NC(c2c(F)cccc2Cl)C1(C#N)C#N (configuration not stated) | 66.9% | 17.3% | 51.1% | 69.2% | 60.7% | 72.1% | 63.9% | 40.8% | 53.4% | 65.8%
COc1cc(C2=NN(C=O)C(c3cccc(Nc4ccnc5cc(C(F)(F)F)ccc45)c3)C2)cc(OC)c1OC (configuration not stated) | 49.2% | 15.3% | 77.7% | 64.2% | 55.8% | 31.7% | 43% | 75.4% | 43.1% | 50.6%
COc1ccc(C2C(c3ccccc3)C(=O)N2c2cc(OC)c(OC)c(OC)c2)cc1I (configuration not stated) | 13.1% | 1.74% (active) | 57.5% | 33.4% | 15.4% | 22.2% | -41% (active) | 28.1% | 24.3% | 60.3%
Cc1cc2ccccc2c[n+]1CC(=O)c1ccc(-c2ccccc2)cc1 | 84% | 24.8% | 61.4% | 58.8% | 42.7% | 29.7% | 21.6% | 71.2% | 54% | 84%
COc1cc(N=Nc2cc(S(=O)(=O)O)cc3cc(S(=O)(=O)O)cc(O)c23)c(C)cc1N=Nc1c(S(=O)(=O)O)cc2cc(Nc3ccccc3)ccc2c1O | 110% | 105% | 91.1% | 104% | 109% | 90% | 105% | 98.5% | 99.4% | 109%
CCSc1ccc(C2C(Br)C(=O)N2c2cc(OC)c(OC)c(OC)c2)cc1 (configuration not stated) | 15.2% | 2.99% (active) | 51.1% | 33.4% | 12.1% | 20% | -11.3% (active) | 29.6% | 25.7% | 56.7%
COc1cccc(C(=O)OCCn2nc3c4c(cccc42)C(=O)c2ccccc2-3)c1O | 28% | 79.3% | 22.8% | 38.3% | 33.9% | 20.5% | 36.4% | 31.3% | 37.6% | 72.5%
Cc1cnc(SCc2ccc(Cl)cc2)[nH]c1=S | 101% | 82.9% | 85.2% | 98.2% | 96.3% | 104% | 96.9% | 99.4% | 101% | 98.9%
O=C1Nc2ccc(Cl)cc2/C1=N/c1nc(-c2ccc(F)cc2)cs1 | 43.9% | 22.6% | 58.6% | 34.1% | 25.4% | 17.4% | 41.7% | 7.64% (active) | 19.5% | 42.6%
Nc1c(C(=O)c2ccccc2)sc2nc(-c3cc4ccccc4o3)cc(-c3ccc(Cl)cc3)c12 | 86.4% | 106% | 92.3% | 111% | 90% | 87.5% | 97.8% | 102% | 86.5% | 120%
